Bioassay records deposited in PubChem BioAssay by several laboratories.
Only some compounds are listed: those with a hit (about 2.8% of all), similar ones and a draw of the others.
TRPM1 prom inh: inhibitors of MITF-dependent TRPM1 promoter reporter, primary screen, cell-based, SK-MEL-5, single point, luciferase; SK-MEL-5 TRPM1 promoter luciferase, 24 h; 330,000 tested, 0.83% active; inhibition, % at 12.5 µM; AID 488899, 2010;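 active = mean inhibition across replicates of 60% or more, whatever share of single replicates reaches that level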
CF NFkB inh: inhibitors of PAF-induced NF-kB signaling, primary screen, cell-based, GFP fluorescence, uHTS. 360,000 tested, 0.86% active. inhibition, % at 5 µM. AID 588850, 2011. KKLEB NF-kB-GFP reporter, GFP fluorescence overnight;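 active = at least 50% inhibition at 5 µM, scaled per plate between neutral and stimulator controls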;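 note: PAF is a Pseudomonas aeruginosa culture filtrate used as stimulus; plate controls were PAF-stimulated DMSO wells for no effect and unstimulated DMSO wells for full effect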
Shn3 inh set2: reduction of Shn3 3'UTR firefly luciferase signal, primary screen, Schnurri-3 inhibitor project, cell-based, Clone20 osteoblasts, set 2; inhibition, % at 12.5 µM; AID 588674, 2011; Clone20 osteoblast Shn3 3'UTR firefly luciferase, 24 h; 360,000 tested, 0.52% active;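 active = mean inhibition of at least 75% with every replicate also reaching 75%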;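 note: 0% = median of neutral control wells and 100% = pilot-screen positive control compound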
Peg3 promoter: Peg3 promoter-driven luciferase inhibitors, primary screen, cell-based, HeLa, luciferase luminescence; HeLa PEG-Prom luciferase reporter, overnight; inhibition, % at 20 µM; 360,000 tested, 1.7% active; AID 588405, 2011;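 active = inhibition of at least 50% at 20 µM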
KKLEB tox: cytotoxicity in KKLEB CF airway cells, primary screen, cytotoxicity control for CF NF-kB inhibitor project, cell-based, uHTS, fluorescence assay plates | KKLEB CF airway cells viability, ATPlite luminescence, overnight; hits give low values; cells stimulated with P. aeruginosa culture filtrate | activity change (cytotoxicity), % at 5 µM | 360,000 tested, 0.36% active | AID 602141, 2011;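 active = corrected activity change at or below -50% at 5 µM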
HIF-2a inh: HIF-2a reporter inhibitors, primary screen, luminescence, 786-0 RCC cells; AID 624352, 2012; 360,000 tested, 0.72% active; inhibition, % at 18.8 µM; 786-0 RCC cells HIF-2a reporter, luciferase luminescence, overnight;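 active = inhibition of the luminescence signal of 40% or more relative to plate controls, in a single-dose primary screen at 18.75 µM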
Starred values were filed as active, the others as inactive; x = not tested or not shown.

SMILES | TRPM1 prom inh | CF NFkB inh | Shn3 inh set2 | Peg3 promoter | KKLEB tox | HIF-2a inh
COCCN(CC(=O)Nc1cccc(C)c1C)C(=O)c1oc2c(Cl)cccc2c1C | 13 | -10 | 31 | 52* | -7 | 18
Cc1cc(C)c(S(=O)(=O)/N=C2/C=C(Sc3ncn[nH]3)C(=O)c3ccccc32)cc1C | 89* | 77* | 94* | 106* | -59* | 68*
COc1ccc(-c2nc(NC(=O)c3ccc(OCC(=O)N4CCOCC4)c(OC)c3)sc2C)cc1 | 7 | -31 | 19 | 66* | 5 | 8
CC(/C=N/NC(=O)CSc1nc(C)cc(C)n1)=C\c1ccccc1 | -14 | -24 | 8 | -6 | 28 | 2
CC1=CC(C)(C)N2C(=O)C(=Nc3ccc(O)cc3)c3cccc1c32 | 78* | 13 | 3 | 10 | 9 | 9
CCOc1cc(/C=N\NC(N)=O)cc(Br)c1OC(C)C | -1 | 10 | -16 | 56* | -2 | 8
O=C(CN(CCc1ccccc1)Cc1ccccc1)Oc1ccccc1P(=O)(O)O | 0 | -16 | -14 | 9 | 2 | 7
C[C@H]1NC(=O)[C@]2(C)[C@@H](c3ccccc3)[C@H]3COc4ccccc4[C@H]3N2C1=O | -1 | 17 | 2 | -1 | 1 | 12
CCOC(=O)c1c(NC(=O)C2c3ccccc3Oc3ccccc32)sc(C(C)=O)c1C | 8 | -3 | 89* | 19 | -7 | 24
O=C(O)c1cccc2c1C(=O)c1ccccc1-2 | 17 | 5 | -3 | 3 | -2 | 19
Cc1cccc(NC(=O)C(=O)NNC(=O)c2ccc(C(C)(C)C)cc2)c1 | -6 | 84* | -11 | 0 | -62* | -16
CC(C)c1onc(C(=O)N2CCN(c3ccccc3)CC2)c1[N+](=O)[O-] | -2 | 23 | 7 | -8 | 0 | 0
COc1ccc(-n2nc(C(=O)NCC(=O)NCCCN3CCOCC3)c3ccccc3c2=O)cc1OC | -10 | 13 | -5 | 0 | -76* | 4
CC(=O)c1c(NCc2ccccc2)nc(=O)n(-c2ccccc2)c1C | -52 | -3 | -28 | -99 | 8 | -90
CC(NC(=O)COC(=O)c1ccccc1SCC(=O)N1CCCC1)c1ccccc1 (stereo not drawn) | -11 | -5 | 44 | 11 | 5 | -14
COc1ccc(/C=C2\SC(=S)N(CCC(=O)Nc3ccccc3C(=O)O)C2=O)cc1 | 6 | 2 | 7 | -24 | 2 | 71*
CN1CCN(CCCNC(=O)c2ccc(/C=C3\Sc4ccccc4N(Cc4ccccc4F)C3=O)cc2)CC1 | -9 | -7 | -2 | 74* | 1 | -5
CN(C)c1nc(-c2ccccn2)nnc1-c1ccccc1 | 78* | 19 | 93* | 53* | -15 | 8
CC(=O)NC(c1ccc(F)c(F)c1)c1nc(-c2cc3ccccc3o2)cs1 (stereo not drawn) | x | -19 | -12 | -6 | -6 | -53
O=c1c2ccc(F)cc2sn1-c1ccccc1 | x | 54* | -26 | -95 | 5 | -47
COc1ccc(C2OCC(C)([N+](=O)[O-])CO2)cc1 (stereo not drawn) | 1 | 8 | -10 | 2 | -14 | -9
COc1cc(/C=N/NC(=O)c2ccc(COc3cc(C)ccc3C(C)C)cc2)cc(OC)c1O | 22 | -4 | 10 | -70 | 2 | 69*
Cc1ccc(N2CC(C(=O)N3CCOCC3)CC2=O)cc1Cl (stereo not drawn) | 10 | 6 | -12 | -2 | -4 | 6
Cc1ccc2nsnc2c1NC(=O)Cc1ccc(Cl)cc1 | -5 | 6 | 16 | -1 | 4 | 2
COc1cc(C(=O)Nc2nc(-c3ccc(Cl)cc3)c(C)s2)ccc1OCC(=O)Nc1ccc(F)cc1 | 48 | 48 | 57 | 35 | -58* | -3
Cc1ccc(S(=O)(=O)NCc2ccc(C(=O)N3CCN(c4ccc([N+](=O)[O-])cc4)CC3)cc2)cc1 | 52 | -1 | 90* | 18 | 9 | 20
O=C(NCc1ccccc1F)c1ccc(S(=O)(=O)N2CCCC2)cc1 | x | 8 | -18 | 2 | 1 | 3
